Screens from PubChem BioAssay.
A selection: hits, their analogues and other compounds. The true share with any hit is near 19%.
Pf growth 96h = P. falciparum growth inhibition at 96 hour, primary screen for plastid delayed-death inhibitors; P. falciparum luciferase reporter growth, 96 h; Potency, µM (top dose mostly 28.7 µM), for inactives: at the highest dose activity change, negative = inhibition, actives largely listed as inhibitors; actives 6.9% (n = 320,000); AID 504834; note: potency is the fitted concentration of half-maximal effect; % is set by controls: 0 for no effect and ±100 for the full control effect
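Readout is luminescence from an integrated firefly luciferase in P. falciparum. Red cells, 2% hematocrit and 0.05% parasitemia final, were cultured with compound through two parasite generations (96 hours) at 37 C, 5% CO2.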
CHX counter = affects cycloheximide protein synthesis inhibition readout, counter-screen. actives 12% (n = 300,000). max response, %. cell reporter, cycloheximide protein synthesis inhibition counterscreen; in the data active = max response mostly above about 13%, no sharp cut-off; inactive = mostly below about 14%; note: read at 38.3 µM for the half of the compounds with a filed dose; 0% is about no effect
Pf growth 48h = inhibits P. falciparum growth in the first generation, 48 h | P. falciparum luciferase growth in erythrocytes, 48 h | Potency, µM (highest dose often 28.7 µM), without a hit: at the top dose activity change, negative = inhibition, actives largely listed as inhibitors | actives 5.9% (n = 310,000) | AID 504832; note: potency is the fitted concentration of half-maximal effect; % is set by controls: 0 for no effect and ±100 for the full control effect
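A one-generation exposure of luciferase-tagged malaria parasites in RPMI 1640/Albumax erythrocyte culture, 37 C and 5% CO2. Inhibition is inferred from decreased luminescence after adding detection reagent.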
Marburg entry inh = inhibitors of Marburg virus binding or cell entry; Marburg virus pseudotyped entry inhibition, cell reporter; Potency, µM (titrated, usually from 37.8 µM), for the others: top-dose activity change, negative = inhibition, actives largely listed as inhibitors; actives 1.8% (n = 300,000); calls by dose curve; tested in HEK293 cells; note: potency is the fitted concentration of half-maximal effect; % is set by controls: 0 for no effect and ±100 for the full control effect
LASV entry inh = inhibitors of Lassa virus binding or cell entry; Lassa virus pseudotype entry inhibition, cell reporter; Potency, µM (top dose mostly 37.9 µM), without a hit: at the highest dose activity change, negative = inhibition, actives largely listed as inhibitors; actives 1.2% (n = 300,000); calls by dose curve; tested in HEK293 cells; note: potency is the fitted concentration of half-maximal effect; % is set by controls: 0 for no effect and ±100 for the full control effect; nearly all actives have a fitted effect of over 50% in size
Shiga toxin inh = inhibitors of Shiga toxin in Vero cells | Vero cells, Shiga toxin protein synthesis inhibition reporter | inhibition, % at 38.7 µM | actives 9.2% (n = 290,000) | AID 2315; in the data active = inhibition mostly above about 28%, no sharp cut-off; inactive = mostly below about 43%; note: 0% is about no effect
* hit, by the source's call; ? = inconclusive; nt = not tested or not shown; + = active, no number; [ ] = remark or other dose. Unless noted, calls come from the whole dose curve; as a rule, active = well fitted inhibition curve with a large enough effect; inconclusive = small, poorly fitted or top-dose-only effect, or another doubt; inactive = no such curve, though single readings can be large or run the other way.

SMILES | Pf growth 96h | CHX counter | Pf growth 48h | Marburg entry inh | LASV entry inh | Shiga toxin inh
CC(NC(=O)c1ccc(OC2CCN(C(=O)c3cccnc3)CC2)cc1)C1CC1 (centres undefined) | 12µM* | -3 | 18% | 11%[46.1 µM] | 9%[46.1 µM] | -8
Clc1cccc(Cl)c1C[n+]1ccc2ccccc2c1 | 32% | 0 | 2.1µM* | nt | nt | 3
CCn1c(SCC(=O)NC2CCCc3ccccc32)nnc1-c1ccncc1 (centres undefined) | 33% | -2 | 22% | 13% | 1% | -7
CCCCn1c(SCC(=O)NCc2ccco2)nc2ccc(N3CCOCC3)cc2c1=O | 1% | -1 | 15µM* | -28% | -19% | 4
CC(O)CNC(=O)c1ccc(-c2nn(C)c(=O)c3ccccc23)cc1 (centres undefined) | 7% | -2 | nt | -11% | -5% | -7
COC(=O)c1ccc(COC(=O)c2ccc(SC)cc2OC)cc1 | ? | 21* | 49% | 17% | 0% | 45*
O=C(CCc1nc2ccccc2c(=O)[nH]1)Nc1cc(Cl)ccc1N1CCCCC1 | ? | nt | 10µM* | nt | nt | nt
COc1ccc(C2C(C#N)=C(N)OC3=C2C(=O)CC(C)(C)C3)cc1Cn1nc(C)c([N+](=O)[O-])c1C (centres undefined) | -28% | -2 | ? | -1% | nt | -9
CCOC(=O)c1c(S(=O)(=O)NCCc2ccc(OC)c(OC)c2)c(C)n(C)c1C | ? | 3 | 8% | nt | nt | -4
COc1ccc(OC)c2sc(NC(=O)C3CC3)nc12 | -24% | -5 | nt | nt | nt | -16
O=C(c1ccc(CS(=O)Cc2ccc(Cl)cc2)o1)N1CCN(c2ccccn2)CC1 (centres undefined) | 10µM* | 4 | -27% | ? | ? | 12
CN(C(=O)Nc1ccccc1)C1CCCc2ccccc21 (centres undefined) | ? | 19* | -25% | 16%[46.1 µM] | 22% | 71*
O=C(Nc1cccc(F)c1)c1cccc2c1C(=O)N(C1CCCCC1)C2 | ? | -2 | ? | 11%[46.1 µM] | 0%[46.1 µM] | -4
COc1ccc(N(C)C(=O)c2cc3c(s2)-c2ccccc2S(=O)(=O)C3)cc1 | ? | 8 | 2.9µM* | ? | ? | 3
COc1ccc(-n2nc3c(c2NC(=O)c2ccco2)CS(=O)(=O)C3)cc1 | ? | 0 | 18% | 2%[46.1 µM] | 2%[46.1 µM] | 0
CC(=O)NC1=C(N(C)C2CCS(=O)(=O)C2)C(=O)c2ccccc2C1=O (centres undefined) | 2.1µM* | 17 | 13µM* | ? | 7.1µM* | 35
O=C(O)c1ccc(COc2cccc(CO)c2)cc1 | 3% | 8 | 1% | -1% | 22% | 59
Clc1cccc(/C=N/Nc2nc(Cl)nc3ccccc23)c1 | -83% | 48* | ? | 7% | ? | 122*
CC1(C)CC(=O)C2=C(C1)Nc1ccccc1NC2c1nc2ccccc2[nH]1 (centres undefined) | ? | 42* | nt | nt | nt | 118*
CC1(C)CC(=O)N(CC(=O)NCc2ccc(F)cc2)c2ccccc2S1(=O)=O | -4% | -7 | nt | nt | nt | -20
COc1ccc(OC)c(-c2nc(Nc3ccccc3C)sc2CC(=O)O)c1 | nt | nt | nt | -4%[46.1 µM] | 8%[46.1 µM] | nt
COc1ccc(S(=O)(=O)NCc2ccncc2)cc1NC(=O)c1ccccc1F | -13% | nt | -23% | nt | nt | nt
CCCCn1nc(C(=O)N(C)CC(=O)Nc2cccc(F)c2)c2ccccc2c1=O | 2% | nt | ? | -9% | -3% | nt
COc1ccc(CCn2c(N)cc(=O)[nH]c2=S)cc1OC | -19% | -2 | ? | 4% | 8% | -14
CCNc1nc(N)c(C(=O)C23CC4CC(CC(C4)C2)C3)s1 | ? | 1 | -21% | nt | nt | 21
SMILES | Pf growth 96h | CHX counter | Pf growth 48h | Marburg entry inh | LASV entry inh | Shiga toxin inh
CCCCN(C)C(=O)c1cc2c(s1)-c1ccccc1S(=O)(=O)C2 | 18% | 21* | 34% | nt | nt | 45
O=C(COC(=O)C1CCC1)Nc1cccc(S(=O)(=O)N2CCOCC2)c1 | 1% | nt | 14% | 8%[46.1 µM] | 23% | nt
COc1ccccc1C(=O)Nc1sc2c(c1C#N)CCC2 | 331% | 12* | 137% | -6%[46.1 µM] | 3%[46.1 µM] | nt
CCN(CC)CCOc1ccc(/C(=C(\Cl)c2ccccc2)c2ccccc2)cc1 | 2.3µM* | nt | 2.1µM* | nt | nt | nt
CCN1C(=O)/C(=C2/Sc3ccc(OC)cc3N2C)SC1=Nc1ccc(OC)cc1 | 9.3µM* | 5 | 0% | 14%[14.2 µM] | ? | -8
OC(COCC(F)(F)C(F)(F)C(F)(F)C(F)F)Cn1c2ccc(Cl)cc2c2cc(Cl)ccc21 (centres undefined) | 0.59µM* | -6 | 1µM* | ? | ? | -10
O=C(O)c1cccc(-n2cccc2/C=C2/NC(=O)N(c3cccc(Cl)c3)C2=O)c1 | 3% | 2 | -2% | 1%[46.1 µM] | 8% | 18
NCCCC[C@@H](C(=O)N1CCNCC1)n1cc(CCC(=O)O)nn1 | 2% | 1 | 40% | nt | nt | -17
N#Cc1c(-c2ccccc2)nc2n(c1=O)CCS2 | 46% | -6 | 20% | 0% | 1% | -3
Cc1nnc(SCC(=O)Nc2ccc(N(C)C)cc2)[nH]c1=O | nt | 7 | nt | 8%[46.1 µM] | 8%[46.1 µM] | 25
CCN(CC)S(=O)(=O)c1ccc(N2CCOCC2)c(NC(=O)COc2ccc(Cl)cc2)c1 | ? | -7 | ? | nt | nt | -1
Cc1nc2ccc(NC(=O)c3cc(S(=O)(=O)N4CCOCC4)ccc3C)cc2s1 | 9.3µM* | 3 | nt | ? | -21% | -1
O=C(Cn1ccc2ccccc2c1=O)NCCC(=O)Nc1ccc(F)cc1F | 2% | -2 | 25% | 28%[46.1 µM] | -7%[46.1 µM] | 11
CC1(C)CC(=O)C2=C(C1)Nc1ccccc1NC2c1ccccn1 (centres undefined) | 40% | 8 | 13% | -27% | 12% | 13
O=C(NCCc1ccccn1)c1ccc(OC2CCN(CCc3ccccc3)CC2)cc1 | 8% | 42* | 45% | nt | nt | 65*
CCc1ccccc1OCC(=O)Nc1cc(S(=O)(=O)N2CCOCC2)ccc1N1CCCCC1 | 1µM* | nt | 2.9µM* | ? | ? | nt
O=C(CC(C(=O)O)c1ccc(Cl)cc1)c1ccc(Cl)c(Cl)c1 (centres undefined) | 30% | -3 | 25% | -14%[46.1 µM] | 8% | -4
O=c1c(-c2ccc(Cl)cc2)coc2c(CN3CCCCC3)c(O)ccc12 | -26% | 5 | 2.9µM* | nt | nt | 17
Cc1ccc(NC(=O)CSc2nc3ccccc3c(=O)n2CCCN2CCCCC2)cc1C | -20% | -4 | 12µM* | ? | 21µM* | -3
CC1(C)CC(=O)C2=C(C1)Nc1ccccc1NC2c1ccc(F)cc1 (centres undefined) | 97% | 13 | -13% | -17%[46.1 µM] | -25%[46.1 µM] | 17
